Experimental data: PubChem BioAssay AID731 (The Scripps Research Institute Molecular Screening Center, 2007)
Hit rate of the full screen: of about 200,000 compounds, about 520 (0.26%) were called active. The sample as a whole holds a higher share of actives than the screen did. Unmarked numbers belong to inactive results. No stated cut-off is given here; in the data, active means activation above about 23%; inactive means the rest.

Molecular target: Peroxisome proliferator-activated receptor gamma (Homo sapiens) (UniProt P37231)
Test: enhancers of SRC-3 binding to PPARgamma – biochemical, primary screen (AID 731);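 further: 0% = DMSO and 100% = reference agonist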
Conditions: biochemical PPARgamma/SRC-3 coactivator recruitment assay; at 8 µM; stronger effect = higher value

Chain of Peroxisome proliferator-activated receptor gamma (Homo sapiens) (P37231 whole entry, looked up): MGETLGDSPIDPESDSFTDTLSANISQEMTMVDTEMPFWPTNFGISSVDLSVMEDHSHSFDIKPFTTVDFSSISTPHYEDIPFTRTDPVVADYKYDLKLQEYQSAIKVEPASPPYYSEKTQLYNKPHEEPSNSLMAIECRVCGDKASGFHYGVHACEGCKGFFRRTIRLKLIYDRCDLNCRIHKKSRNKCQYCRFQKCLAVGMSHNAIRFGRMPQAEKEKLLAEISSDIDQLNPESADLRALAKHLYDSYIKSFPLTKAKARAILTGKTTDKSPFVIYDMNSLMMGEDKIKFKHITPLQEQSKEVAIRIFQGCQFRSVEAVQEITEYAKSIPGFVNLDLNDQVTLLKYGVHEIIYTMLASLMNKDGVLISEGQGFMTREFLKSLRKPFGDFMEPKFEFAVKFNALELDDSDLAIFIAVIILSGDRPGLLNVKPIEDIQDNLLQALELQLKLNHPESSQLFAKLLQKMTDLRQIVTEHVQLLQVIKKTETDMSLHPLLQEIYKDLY

SMILES | activation
N#Cc1ccccc1Sc1ccccc1C(=O)OCC(=O)NC1CCCCC1 | -1.17%
CCN(CC)CCCNC(=O)c1cc(-c2cccc(Cl)c2)on1 | -5.33%
CN(C)N(C)C(=O)C(O)(c1ccccc1)c1ccccc1 | 3.14%
O=C(NCc1nnc(SCC(=O)N2CCC(Cc3ccccc3)CC2)o1)c1ccco1 | -1.46%
O=C(COC(=O)/C(=C/c1cccs1)c1cccs1)NCc1ccccc1Cl | 3.76%
CCN(CCCNC(=O)CSc1cc(=O)n(C)c2cc(Cl)ccc12)Cc1ccccc1 | 42.4% (active)
N#C/C(=C(\O)C(F)(F)F)c1nnc2n1CCCCC2 | -0.75%
COc1cc(CNCCN(C)C)ccc1OCc1c(F)cccc1Cl | 2.34%
CCO/N=C(/C)c1c(O)cc(-c2ccccc2)n(-c2ccccc2)c1=O | 0.18%
O=C(O)CCS(=O)(=O)c1ccc(-c2ccccc2)cc1 | -2.87%
O=C(N/C(=C\c1ccc(F)cc1)C(=O)N1CCCCCC1)c1ccccc1 | 2.6%
COc1cccc(-n2c(=S)sc3c(=O)n(-c4ccccc4OC)c(SCC4OCCO4)nc32)c1 | -1.02%
Brc1ccc(C2CC(c3ccccc3)=Nc3ccccc3N2)cc1 (stereo unspecified) | 0.93%
CCN(CC)CCCNC(=O)CCc1ccccc1 | 4%
C/C(=N/NC(=O)C1COc2ccccc2O1)c1ccco1 (stereo unspecified) | -2.9%
O=S(=O)(NC1CCCCC1)c1ccc(F)c2ccccc12 | 7.29%
COc1cccc(NC(=O)c2ccc(S(=O)(=O)N(C)C)cc2)c1 | -1.26%
CCN(CC)c1ccc2oc(=O)c(C)nc2c1 | 30.3% (active)
O=C1C2C3C=CC(C4CC34)C2C(=O)N1c1nccs1 (stereo unspecified) | -3%
CCCOc1ccc(N/C=C/C(=O)C(C)(C)C)cc1 | 0.22%
O=C(CN1C(=O)NC2(CCCC2)C1=O)Nc1ccc(F)c(F)c1F | 0.63%
O=C(CNC(=O)C(c1ccccc1)c1ccccc1)N/N=C\c1ccc2c(c1)OCO2 | -7.73%
CN1CCN(c2ccc(S(=O)(=O)Nc3ccccc3)cc2[N+](=O)[O-])CC1 | 8.11%
Cn1c(-c2sc3cc(C(F)(F)F)cnc3c2-c2ccccc2)n[nH]c1=S | 50% (active)

SMILES | activation
CN(C)c1ccc(C(CC(=O)O)C(=O)O)cc1 (stereo unspecified) | 5.46%
CC(C)NC(=O)CSc1ccccc1C(=O)NCc1ccc2c(c1)OCO2 | -3.43%
COC(C(=O)NCc1ccccc1C)c1ccccc1 (stereo unspecified) | -1.48%
CCOc1ccc(NC(=O)CSc2ncnc3c2sc2ccccc23)cc1 | 23.1% (active)
CCC(C)N(C)C1CCN(C(=S)Nc2ccc(OC)cc2)CC1 (stereo unspecified) | -0.62%
Cc1cc(C)cc(C(=O)N(CCc2ccccc2)C2=CC3CCC(C2)N3C)c1 (stereo unspecified) | 0.55%
CCn1c(=O)cc(SCC(=O)NCCC2=CCCCC2)c2ccccc21 | 10.5%
O=C(O)CCCCOn1ccnc1 | -4.37%
O=C(CSc1nc2cccnc2n1Cc1ccccc1)N1CCc2ccccc21 | -2.44%
COc1ccc(-c2nnc3ccc(SCc4ccccc4)nn23)cc1 | 3.96%
COc1ccccc1N1CCN(/N=C\C(Br)=C\c2ccccc2)CC1 | 0.45%
O=C(CSCc1ccc(Cl)cc1)N1CCCCC1 | 7.11%
Cc1ccc(S(=O)(=O)N(C)CC(=O)OCC(=O)N2CC(=O)Nc3ccccc32)cc1 | -1.93%
CCCCCOc1ccc(/C=C/C(=O)NCCc2nc3ccccc3[nH]2)cc1OC | 0.87%
CN1CCN(C(=O)/C(=C\c2cccs2)NC(=O)c2cccs2)CC1 | -1.89%
COCCNC(=O)CCCn1c(=O)c2ccccc2n(Cc2cccc([N+](=O)[O-])c2)c1=O | 2.44%
Cc1cc(C)c2nc(N3CCCC3)c(C#N)cc2c1 | -3.43%
CC(C)C(c1nnnn1C(C)(C)C)N1CCN(Cc2cccnc2)CC1 (stereo unspecified) | 4.42%
CCC1(CC)NC(=O)N(CC(=O)OCC(=O)Nc2ccc(C(F)(F)F)cc2)C1=O | -5.07%
Cc1ccc(-c2cc(C(=O)N/N=C/C=C/c3ccccc3)n[nH]2)o1 | -0.56%
CC(=O)N/N=C(\C)c1ccc(Br)cc1Br | -1.47%
COc1cccc(NC(=O)Cn2c3ccccc3c3nc4n(c(=O)c32)CCS4)c1 | 3.77%
O=S(=O)(c1ccc(F)cc1)N1CCN(C(=S)NC2CCCC2)CC1 | 1.45%
Cn1c(C(=O)OC(C(=O)NC2CCCCC2)c2ccccn2)cc2sccc21 (stereo unspecified) | 0.71%

SMILES | activation
COc1ccc(N(C)S(=O)(=O)c2cccc3nsnc23)cc1 | -0.54%
O=C(O)Cc1sc(-c2ccccc2)nc1-c1cccs1 | 25.3% (active)
O=C(CSc1nc2c(cnn2-c2ccc(F)cc2)c(=O)[nH]1)N1CCCCCC1 | -0.08%
NNC(=O)C1CC(O)CN1S(=O)(=O)c1ccc(Cl)cc1 (stereo unspecified) | 8.66%
O=C(NCc1cccs1)c1ccc(Br)o1 | 1.17%
CCN(CC)c1ccc2cc(C(=O)O)c(=O)oc2c1 | 1.62%
CCn1c(C(C)C)n[nH]c1=S | 1.32%
Cc1ccccc1N/C(SCc1ccc(Cl)cc1)=C(/C#N)C(N)=O | -0.24%
CCCCC1N2CC3([N+](=O)[O-])CN1CC([N+](=O)[O-])(C2)C3(C)C (stereo unspecified) | 3.26%
CCOc1ccc(Br)cc1S(=O)(=O)Nc1cccc(S(=O)(=O)N(CC)CC)c1 | -0.46%
CCc1ccc(C(=O)OCC(=O)Nc2cccc(S(=O)(=O)NC3=NCCCCC3)c2)cc1 | -1.75%
Cc1cc(C)cc(N(CC(=O)NCCSCc2ccco2)S(C)(=O)=O)c1 | 5.41%
C=CCNC(=O)CSc1nc2sc(C)c(C)c2c(=O)[nH]1 | -3.68%
CC(OC(=O)CNS(=O)(=O)/C=C/c1ccccc1)C(=O)Nc1ccc(S(=O)(=O)N2CCCC2)cc1 (stereo unspecified) | -1.83%
N#Cc1c(-c2ccc(F)cc2)cc(C2CC2)nc1SCC(=O)c1cccs1 | -1.78%
CCNCCC(=O)N1c2ccccc2Sc2ccc(NC(=O)OCC)cc21 | -12.4%
Cc1cc(C)nc(NC(=O)c2cccc([N+](=O)[O-])c2)c1 | 2.34%
Cc1ccccc1C1=N/C(=C/c2cccnc2)C(=O)O1 | 5.51%
Cc1ccc(-c2nc(C)sc2CC(=O)O)cc1 | 1.18%
COC(=O)c1ccccc1SC1CC(=O)N(c2cccc(C)c2)C1=O (stereo unspecified) | 33% (active)
CC(=O)N1CC(C)c2scc(C)[n+]2-c2ccccc21 (stereo unspecified) | 0.84%
COc1ccc(/C(O)=C2\C(=O)C(=O)N(Cc3ccco3)C2c2ccc(OC)cc2OC)cc1 (stereo unspecified) | 8.22%
COc1cc(NS(=O)(=O)c2ccc(NC(=O)CN3C(=O)c4ccccc4C3=O)cc2)ncn1 | 4.24%
NS(=O)(=O)c1cc(C(=O)NCCOc2ccccc2)c(Cl)cc1Cl | -1.64%

SMILES | activation
O=C(C1=C[C@H](c2ccc(C(F)(F)F)cc2)C[C@H](OCc2ccc(CO)cc2)O1)N1CCN(Cc2ccccc2)CC1 | 5.31%
Cc1ccn(CC(=O)N2N=C(C(F)F)CC2(O)C(F)F)n1 (stereo unspecified) | 3.61%
COc1ccc(N2CCN(CCCNC(=O)C3CCN(S(=O)(=O)N4CCOCC4)CC3)CC2)cc1 | -2.17%
CN(C)c1ccc(N/C=C/C(=O)C(F)(F)F)cc1 | 23.6% (active)
CCN(CC)S(=O)(=O)c1ccc(Cl)c(C(=O)NC(C)C(c2cccs2)N2CCCC2)c1 (stereo unspecified) | 5.06%
COc1ccccc1C1/C(=C(/O)c2ccc(C)cc2)C(=O)C(=O)N1Cc1ccco1 (stereo unspecified) | -1.85%
CCCC(c1nnnn1C(C)(C)C)N1CCN(Cc2ccccc2)CC1 (stereo unspecified) | 0.32%
Cc1cnc(C(=O)N2CCCC(C(=O)c3ccc(C(F)(F)F)cc3)C2)cn1 (stereo unspecified) | -0.94%
COc1cc(/C=C/C2=CC(C)(C)NC(=S)N2)cc(OC)c1OC | -3.19%
Cc1ccc(NC(=O)OCc2cncs2)cc1 | 3.15%
CC(C)(C)c1ccc(/C=C/C(=O)Nc2ncccn2)cc1 | -0.41%
CCOC(=O)c1sc(-c2cccc([N+](=O)[O-])c2)cc1N | 10%
CNc1ccc(NC(C)=O)cc1[N+](=O)[O-] | -3.86%
CCOC(=O)C1CCN(C(=O)c2ccccc2N(C)S(=O)(=O)c2ccccc2)CC1 | 0.82%
CCOC(=O)CNC(=O)CSc1ccc2nnc(-c3cccnc3)n2n1 | -2.1%
CC(C)[C@H](NC(=O)c1ccc(F)cc1)C(=O)OCC(=O)NC(=O)c1cccn1C | 1.86%
O=C(Cc1ccccc1)NNS(=O)(=O)c1ccc([N+](=O)[O-])cc1 | 1.7%
CCn1nc(C)c(CN2CCN(Cc3ccc(OC)c(C)c3C)C(CCO)C2)c1C (stereo unspecified) | -0.59%
O=C(Cn1c(N2CCN(C/C=C/c3ccccc3)CC2)nc2ccccc21)c1ccccc1 | 6.67%
Cc1cccc(OCCNC(=O)CSc2ccc(C(F)(F)F)cc2[N+](=O)[O-])c1 | -3.57%
COc1ccc(/C=C/C(=O)NC(=S)NN2CCCCC2c2cccnc2)cc1 (stereo unspecified) | -0.5%
COc1ccccc1CCNC(=O)CSc1nnc2ccc(-c3cccnc3)nn12 | 2.38%
COc1ccc(-n2nc3c(c2NC(=O)c2ccc(N4C(=O)CCC4=O)cc2)CSC3)cc1 | 2.03%
COc1ccc(S(=O)(=O)N2CCOCC2)c(C)c1C | 13.6%
